Some of the results follow. Records with an inconclusive call do not appear. The source made the active and inactive calls. Calls come from the whole dose curve; as a rule, active = well fitted inhibition curve with a large enough effect; inconclusive = small, poorly fitted or top-dose-only effect; inactive = flat fitted curve, though single readings scatter.

For this test, the target named is Regulator of G-protein signaling 4 (Homo sapiens) (UniProt P49798). Kind of test: qHTS for Inhibitors of Regulator of G Protein Signaling(RGS) 4: Hit Validation. The settings on record: RGS4 GAP activity, Transcreener GDP fluorescence polarization. The text has this: G-protein-coupled receptors (GPCRs) are well-established targets for drug discovery and development. Members of the "regulator of G-protein signaling" (RGS)-protein superfamily have recently emerged as critical modulators of specific GPCR signaling pathways. […] Combining specific RGS domain inhibitors with existing GPCR agonists should potentiate cellular responses and could also increase the specificity of action of existing therapeutics. Small molecule modulators of RGS domain activity should also have clinical utility in inhibiting or potentiating the actions of endogenous GPCR agonists. In particular, the diversity of RGS proteins with highly localized and dynamically regulated distributions in the human brain makes this family of proteins attractive targets for pharmacotherapy of central nervous system (CNS) disorders such as Parkinson's disease, schizophrenia, and anxiety. […] This assay was used to screen the NIH Molecular Libraries Small Molecule Repository (MLSMR) in order to identify a small molecule that inhibits RGS4. NIH Chemical Genomics Center [NCGC] NIH Molecular Libraries Probe Centers Network [MLPCN] MLPCN Grant: DA030555 Assay Submitter (PI): David Siderovski, University of North Carolina Chapel Hill (School of Medicine)
Sequence of Regulator of G-protein signaling 4 (Homo sapiens) (P49798 whole entry, looked up, the tested form may be a part): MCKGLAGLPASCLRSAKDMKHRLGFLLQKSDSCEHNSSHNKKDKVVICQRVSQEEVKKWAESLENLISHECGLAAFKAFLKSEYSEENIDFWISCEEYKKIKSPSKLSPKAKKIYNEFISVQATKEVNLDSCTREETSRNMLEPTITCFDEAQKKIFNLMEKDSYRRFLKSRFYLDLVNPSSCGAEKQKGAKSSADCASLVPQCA
Two microliters of 500nM (2x working concentration) is dispensed into black medium-binding solid-bottom Kalypsys plates. Then with the Kalypsys pintool 23nl of control and compounds are transferred; the control compound is […] CCG-4986 (working concentration). […] An initial fluorescent polarization read (620 nm/688 nm) is performed on the Envision before the plate is incubated for 90 minutes at 30 deg C at a relative humidity of 80%. The plate is once more centrifuged at 1000 RPM for 15 seconds and another Envision fluorescent polarization (620 nm/688 nm) read is carried out.
A general note: Quantitative high-throughput screening tests each substance at several concentrations.
Take `Cc1ccc(-c2nc3ccccn3c2Nc2c(C)cccc2C)o1`: the Potency was 10.6 µM (active).

As for `Cc1ccc(-n2nc(-c3ccco3)cc2C(=O)NCc2cccnc2)cc1`, the Potency is 6.7 µM (active).

In the case of `O=C(Nc1nc(-c2ccncc2)cs1)C1COc2ccccc2O1` (stereo not drawn), the Potency is 5.32 µM (active).

For the origin of these results see PubChem BioAssay AID602388 (National Center for Advancing Translational Sciences (NCATS), 2012).
